# Results reported in PubChem BioAssay (EPA / NIEHS).
# Activity calls are given as the source filed them. How the source made its calls: active means hit-call score of the fitted dose curve at least 0.9, where 1 is the maximum; inactive means score below 0.9.
# Test: CCTE_Padilla_ZF_Score.Edema: CCTE's 144 Hour Post-fertilization zebrafish Assay Score for Edema Malformation, Padilla Lab (AID 2284406)
# Method in brief: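 Wild-type zebrafish embryos, one per well in Hanks' solution, dosed at 6-8 hpf, sealed and reared at 26C on a 14:10 h cycle; rinsed on 5 dpf. At 6 dpf, blinded assessors scored edema by stereomicroscopy.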
Compound,outcome,AC50
C[Si](Cl)(Cl)CCC(F)(F)C(F)(F)C(F)(F)C(F)(F)C(F)(F)C(F)(F)F,inactive,
NC(=O)C(F)(F)C(F)(F)C(F)(F)C(F)(F)C(N)=O,inactive,
NCC(F)(F)C(F)(F)C(F)(F)C(F)(F)C(F)(F)C(F)(F)C(F)(F)C(F)(F)F,inactive,
O=S(=O)(O)CCC(F)(F)C(F)(F)C(F)(F)C(F)(F)C(F)(F)C(F)(F)C(F)(F)C(F)(F)F,inactive,
OCC(F)(F)C(F)(F)C(F)(F)CO,inactive,
CN(C(=O)C(F)(F)C(F)(F)C(F)(F)F)[Si](C)(C)C,inactive,
COC(F)(C(F)F)C(F)(F)F (stereo unspecified),inactive,
O=C(F)C1(F)C(F)(F)C(F)(F)C(F)(F)C(F)(F)C1(F)F,inactive,
O=S(=O)(O)CCC(F)(F)C(F)(F)C(F)(F)C(F)(F)F,inactive,
NC(=O)C(F)(F)C(F)(F)C(F)(F)F,inactive,
OC(O)C(F)(F)C(F)(F)F,inactive,
OCCCCC(F)(F)C(F)(F)C(F)(F)C(F)(F)F,,29.2 µM (active)
OCC(O)CC(F)(F)C(F)(F)C(F)(F)C(F)(F)F (stereo unspecified),inactive,
O=C(O)CCC(F)(F)C(F)(F)C(F)(F)C(F)(F)C(F)(F)C(F)(F)C(F)(F)F,inactive,
OCC(O)CC(F)(F)C(F)(F)C(F)(F)C(F)(F)C(F)(F)C(F)(F)C(F)(F)C(F)(F)F (stereo unspecified),,9.75 µM (active)
OCCCC(F)(F)C(F)(F)C(F)(F)C(F)(F)C(F)(F)C(F)(F)C(F)(F)C(F)(F)F,inactive,
OCC(F)(F)C(F)(F)C(F)(F)C(F)(F)C(F)(F)C(F)(F)C(F)(F)C(F)(F)CO,inactive,

# Test: CCTE_Padilla_ZF_Score.Position: CCTE's 144 Hour Post-fertilization zebrafish Assay Score for Position, Padilla Lab (AID 2284409)
# Method in brief: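 Wild-type zebrafish embryos (with chorions) exposed singly from 6–8 hpf in sealed wells of Hanks' solution at 26C, rinsed at 5 dpf. At 6 dpf, blinded assessors scored abnormal water-column position by brightfield stereomicroscopy, relative to DMSO.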
Compound,outcome,AC50
C[Si](Cl)(Cl)CCC(F)(F)C(F)(F)C(F)(F)C(F)(F)C(F)(F)C(F)(F)F,inactive,
NC(=O)C(F)(F)C(F)(F)C(F)(F)C(F)(F)C(N)=O,inactive,
NCC(F)(F)C(F)(F)C(F)(F)C(F)(F)C(F)(F)C(F)(F)C(F)(F)C(F)(F)F,inactive,
O=S(=O)(O)CCC(F)(F)C(F)(F)C(F)(F)C(F)(F)C(F)(F)C(F)(F)C(F)(F)C(F)(F)F,inactive,
OCC(F)(F)C(F)(F)C(F)(F)CO,inactive,
CN(C(=O)C(F)(F)C(F)(F)C(F)(F)F)[Si](C)(C)C,inactive,
COC(F)(C(F)F)C(F)(F)F (stereo unspecified),inactive,
O=C(F)C1(F)C(F)(F)C(F)(F)C(F)(F)C(F)(F)C1(F)F,inactive,
O=S(=O)(O)CCC(F)(F)C(F)(F)C(F)(F)C(F)(F)F,inactive,
NC(=O)C(F)(F)C(F)(F)C(F)(F)F,inactive,
OC(O)C(F)(F)C(F)(F)F,inactive,
OCCCCC(F)(F)C(F)(F)C(F)(F)C(F)(F)F,,34.1 µM (active)
OCC(O)CC(F)(F)C(F)(F)C(F)(F)C(F)(F)F (stereo unspecified),inactive,
O=C(O)CCC(F)(F)C(F)(F)C(F)(F)C(F)(F)C(F)(F)C(F)(F)C(F)(F)F,inactive,
OCC(O)CC(F)(F)C(F)(F)C(F)(F)C(F)(F)C(F)(F)C(F)(F)C(F)(F)C(F)(F)F (stereo unspecified),,17.6 µM (active)
OCCCC(F)(F)C(F)(F)C(F)(F)C(F)(F)C(F)(F)C(F)(F)C(F)(F)C(F)(F)F,inactive,
OCC(F)(F)C(F)(F)C(F)(F)C(F)(F)C(F)(F)C(F)(F)C(F)(F)C(F)(F)CO,inactive,

# Test: CCTE_Padilla_ZF_Score.Living: CCTE's 144 Hour Post-fertilization zebrafish Assay Score for Viability, Padilla Lab (AID 2284410);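 further: larval death at 6 dpf judged by absent heartbeat or coagulation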
# Method in brief: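 Wild-type zebrafish embryos were exposed singly from 6–8 hpf in sealed wells of Hanks' solution at 26C, then rinsed at 5 dpf. At 6 dpf, blinded assessors scored mortality (no heartbeat or coagulation) by stereomicroscopy, fitted against DMSO.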
Compound,outcome,AC50
C[Si](Cl)(Cl)CCC(F)(F)C(F)(F)C(F)(F)C(F)(F)C(F)(F)C(F)(F)F,inactive,
NC(=O)C(F)(F)C(F)(F)C(F)(F)C(F)(F)C(N)=O,inactive,
NCC(F)(F)C(F)(F)C(F)(F)C(F)(F)C(F)(F)C(F)(F)C(F)(F)C(F)(F)F,,32.4 µM (active)
O=S(=O)(O)CCC(F)(F)C(F)(F)C(F)(F)C(F)(F)C(F)(F)C(F)(F)C(F)(F)C(F)(F)F,inactive,
OCC(F)(F)C(F)(F)C(F)(F)CO,inactive,
CN(C(=O)C(F)(F)C(F)(F)C(F)(F)F)[Si](C)(C)C,inactive,
COC(F)(C(F)F)C(F)(F)F (stereo unspecified),inactive,
O=C(F)C1(F)C(F)(F)C(F)(F)C(F)(F)C(F)(F)C1(F)F,inactive,
O=S(=O)(O)CCC(F)(F)C(F)(F)C(F)(F)C(F)(F)F,inactive,
NC(=O)C(F)(F)C(F)(F)C(F)(F)F,inactive,
OC(O)C(F)(F)C(F)(F)F,inactive,
OCCCCC(F)(F)C(F)(F)C(F)(F)C(F)(F)F,,88.8 µM (active)
OCC(O)CC(F)(F)C(F)(F)C(F)(F)C(F)(F)F (stereo unspecified),inactive,
O=C(O)CCC(F)(F)C(F)(F)C(F)(F)C(F)(F)C(F)(F)C(F)(F)C(F)(F)F,inactive,
OCC(O)CC(F)(F)C(F)(F)C(F)(F)C(F)(F)C(F)(F)C(F)(F)C(F)(F)C(F)(F)F (stereo unspecified),,17.7 µM (active)
OCCCC(F)(F)C(F)(F)C(F)(F)C(F)(F)C(F)(F)C(F)(F)C(F)(F)C(F)(F)F,inactive,
OCC(F)(F)C(F)(F)C(F)(F)C(F)(F)C(F)(F)C(F)(F)C(F)(F)C(F)(F)CO,,22.2 µM (active)
